# Test results published in PubChem BioAssay (EPA / NIEHS).
# Several values for one entry are separate records, joined by “and”; a condition that tells them apart may be missing. Equal values may be shown once. Records with an inconclusive call do not appear. The source holds several records for some structures; these can differ, active in one and inactive in another. Activity calls are given as the source filed them. Rule for the calls, unless noted: active = hit-call score of the fitted dose curve at least 0.9, where 1 is the maximum; inactive = score below 0.9.
# Assays:
# [1] = UKN2_HCS_IMR90_cell_viability: Viability Assessment in the University of Konstanz (UKN) Leist Lab Neural Crest Cell Migration Assay in human induced IMR90 Pluripotent Stem Cells (UKN2) (AID 2284233);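 note: cells exposed to compound for 24 h after a 24 h migration phase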
# Method in brief: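 Viability read as calcein-AM fluorescence by high-content imaging, Hoechst co-stain, 30 min. Human iPSC (IMR90) neural crest cells had migrated 24 h into stopper-defined gaps before 24 h chemical exposure. Fitted bidirectionally relative to DMSO.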
# [2] = CCTE_Mundy_HCI_Cortical_NOG_NeuronCount: CCTE's Neurite Outgrowth Assay in rat cortical cells for Neuron Count, Mundy Lab (AID 2284236; active = hit-call score of the fitted dose curve at least 0.9, where 1 is the maximum;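 note: neurons counted by imaging betaIII-tubulin and Hoechst stained cortical cells; cells exposed to compound for about 48 hours before fixation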)
# Method in brief: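 Read-out: neuron number by high-content imaging of betaIII-tubulin (Alexa Fluor-488) and Hoechst-labelled rat primary cortical cells.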
# [3] = CCTE_Mundy_HCI_Cortical_NOG_BPCount: CCTE's Neurite Outgrowth Assay in rat cortical cells for Branch Point Count, Mundy Lab (AID 2284237);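 for AC50: branch points counted about two days after chemical exposure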
# Method in brief: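 Measured 50.33 h after dosing, this morphology endpoint uses rat primary cortical cultures labelled for betaIII-tubulin. Branch points are quantified by high-content imaging, with DMSO as negative control and baseline.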
# [4] = UKN4_HCS_LUHMES_cell_viability: Viability Assessment in the University of Konstanz (UKN) Leist Lab Neurite Outgrowth Assay in human LUHMES cells (UKN4) (AID 2284232)
# Method in brief: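 Measured in replated, 2-day-differentiated LUHMES cells treated 24 h; stained 30 min with H-33342 and calcein-AM before high-content imaging.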
# [5] = TAMU_PeakParms_SingleDonor1434_QT: Texas A&M University (TAMU) 1.5-hr Human Induced Pluripotent Stem Cell (iPSC)-derived Cardiomyocytes Calcium (Ca+2) Flux Assay for Cardiotoxicity: QT (decay-rise ratio) (AID 2284235; active = hit-call score of the fitted dose curve at least 0.9, where 1 is the maximum)
# Method in brief: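 Decay/rise ratio of calcium-flux fluorescence scored after 90 min exposure (37C) of donor 1434 iPSC cardiomyocytes to 0.2–100 uM (0.5% DMSO). Beat-cessation and severe-notch points removed; POD is EC05, a 5% rise over DMSO.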
# [6] = read-out: Interleukin 17A (IL17A), IL17A (gene 3605); test: BSK_BT_xIL17A: BioMAP Diversity Plus: BT Assay for Interleukin 17A (IL17A) Biomarker Activity (AID 2284229); details: primary human B cells with PBMC
# Method in brief: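 Luminex xMAP quantification of secreted IL-17A after 24 h chemical exposure of a primary human B cell/PBMC co-culture. Signal increases fitted relative to DMSO negative control.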
# [7] = read-out: Tumor necrosis factor (Homo sapiens) (UniProt P01375); test: BSK_BT_xTNFa: BioMAP Diversity Plus: BT Assay for Tumor necrosis factor alpha (TNF-alpha) Biomarker Activity (AID 2284230); details: primary human B cells with PBMC
# Method in brief: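 B cells with PBMC in co-culture, dosed and sampled at 24 h; secreted TNF-alpha measured by Luminex xMAP bead assay. Activity fitted in the gain direction against DMSO as negative control and baseline.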
# [8] = read-out: Vascular cell adhesion molecule 1 (VCAM1), VCAM1 (gene 7412); test: BSK_MyoF_VCAM1: BioMAP Diversity Plus: MyoF Assay for Vascular cell adhesion molecule 1 (VCAM1) Biomarker Activity (AID 2284231); details: primary human lung fibroblasts
# Method in brief: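 ELISA readout of VCAM-1 on human lung fibroblast cultures 24 hours after dosing, analyzed for signal gain relative to DMSO. Overt cytotoxicity was checked by sulforhodamine B total-protein staining in parallel cultures.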
# [9] = read-out: Collagen I, COL1A1 (gene 1277); test: BSK_MyoF_CollagenI: BioMAP Diversity Plus: MyoF Assay for Collagen I Biomarker Activity (AID 2284238); details: primary human lung fibroblasts
# Method in brief: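 Collagen I levels measured by ELISA on human lung fibroblast cultures 24 h post-dosing, with curve fitting in the positive direction relative to DMSO; SRB staining of parallel wells marked cytotoxicity.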
# Chain of Tumor necrosis factor (Homo sapiens) (P01375 whole entry, looked up): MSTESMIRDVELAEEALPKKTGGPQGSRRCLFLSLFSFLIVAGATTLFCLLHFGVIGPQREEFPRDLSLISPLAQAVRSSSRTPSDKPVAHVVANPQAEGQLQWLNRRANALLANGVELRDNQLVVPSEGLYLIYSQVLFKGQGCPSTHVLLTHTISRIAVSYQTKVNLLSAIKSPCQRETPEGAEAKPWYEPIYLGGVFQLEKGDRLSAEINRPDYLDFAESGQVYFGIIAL
smiles,measurement,setting,value
COP(=O)(OC)OC=C(Cl)Cl,outcome,[1],inactive
same,outcome,[2],inactive
same,AC50,[3],70 µM (active)
same,outcome,[3],inactive
CNC(=O)CSP(=S)(OC)OC,outcome,[3],inactive
CC(C)N(C(=O)COc1nnc(C(F)(F)F)s1)c1ccc(F)cc1,outcome,[4],inactive
same,outcome,[1],inactive
same,outcome,[2],inactive
same,outcome,[3],inactive
CN1CSC(=S)N(C)C1,outcome,[5],inactive
ClC1C(Cl)C(Cl)C(Cl)C(Cl)C1Cl (stereo unspecified),outcome,[6],inactive
same,AC50,[7],30.5 µM (active)
same,outcome,[7],inactive
same,AC50,[8],16.3 µM (active) and 261 nM (active)
same,outcome,[4],inactive
same,outcome,[1],inactive
same,AC50,[9],25.5 µM (active)
same,outcome,[9],inactive
O=[N+]([O-])/N=C1\NCCN1Cc1ccc(Cl)nc1,outcome,[4],inactive
same,outcome,[1],inactive
same,outcome,[3],inactive
O=C(O)COc1ccc(Cl)cc1Cl,outcome,[1],inactive
same,outcome,[2],inactive
same,outcome,[3],inactive
CCC(C)(C)C(=O)OC1=C(c2ccc(Cl)cc2Cl)C(=O)OC12CCCCC2,outcome,[4],inactive
same,outcome,[3],inactive
